# Source: PubChem (National Center for Advancing Translational Sciences (NCATS))
# Cruzain inh noDet: inhibitors of Trypanosoma cruzi cruzain without detergent; actives 2.3% (n = 200,000); purified cruzain, Z-FR-AMC fluorescence, no detergent; P25779; Potency, µM, for inactives: max response, negative = inhibition, most hits filed as inhibitors;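 further: plate controls were enzyme without inhibitor for no effect and buffer without enzyme for full effect; nearly all actives have a fitted effect of over 40% in size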
#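 Purified cruzain at 1.5 nM, pre-incubated 15 min with compound at room temperature in 100 mM sodium acetate pH 5.5, 5 mM DTT, 0.00005% Triton X-100. Reaction started with 2 uM Z-FR-AMC; AMC fluorescence increase over 60 s gives rate.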
# Cruzain inh Det: inhibitors of Trypanosoma cruzi cruzain with detergent; purified cruzain, Z-FR-AMC fluorescence, 0.01% Triton; Potency, µM, for inactives: max response, negative = inhibition, usual class: inhibitors; actives 0.43% (n = 200,000);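 further: plate controls were neutral wells for no effect and buffer without enzyme for full effect; nearly all actives have a fitted effect of over 40% in size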
#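 Cysteine protease activity tested under reducing, mildly acidic conditions (100 mM sodium acetate pH 5.5, 5 mM DTT) plus 0.01% Triton X-100. Cruzain 1.5 nM; substrate Z-FR-AMC 2 uM; 15 min compound preincubation at room temperature.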
# Papain inh: blocks papain protease activity, flagging nonselective cruzain hits; shares compounds with Cruzain inh Det; purified papain, Z-FR-AMC fluorescence cleavage; Potency, µM, inactives show max response, negative = inhibition, actives largely listed as inhibitors; actives 41% (n = 410); AID 2161;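 further: 0% = no-compound wells and -100% = no-enzyme wells; nearly all actives have a fitted effect of over 35% in size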
# Target sequence (P00784 whole entry, looked up): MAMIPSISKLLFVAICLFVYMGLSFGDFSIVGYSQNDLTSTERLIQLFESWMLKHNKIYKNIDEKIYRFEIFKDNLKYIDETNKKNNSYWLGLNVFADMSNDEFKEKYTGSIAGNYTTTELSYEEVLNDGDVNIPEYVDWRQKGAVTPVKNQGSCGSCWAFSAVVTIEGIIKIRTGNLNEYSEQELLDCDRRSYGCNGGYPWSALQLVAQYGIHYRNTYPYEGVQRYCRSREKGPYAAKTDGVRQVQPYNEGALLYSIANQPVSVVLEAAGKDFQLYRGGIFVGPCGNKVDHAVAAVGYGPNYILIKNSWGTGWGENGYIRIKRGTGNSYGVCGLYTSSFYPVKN
# * = called active by the depositor; u = inconclusive; x = not tested or not shown. Shown are actives, neighbours in structure and some others; about 2.6% of the full set was active somewhere. The call rests on the fitted dose curve; in most records, active means well fitted curve in the direction sought with a large enough effect; inconclusive means small, poorly fitted or top-dose-only effect, or another doubt; inactive means no such curve, though single readings can be large; an effect the other way counts as inactive or inconclusive. Potency means the concentration at half of the fitted maximal effect.
SMILES,Cruzain inh noDet,Cruzain inh Det,Papain inh
CN(C)CCCCN1CCc2c(n(C)c3ccccc23)C1=O,5.1%,-0.2%,x
O=C(NCc1ccco1)c1ccc2nc3sc4c(c3c(=O)n2c1)CCCC4,22.3%,10µM*,25.1µM*
O=C(O)c1cc(NS(=O)(=O)c2ccc(N3CCOCC3)c([N+](=O)[O-])c2)cc(C(=O)O)c1,-5.9%,-3.6%,x
CN1CCN(c2ncc3ncc(=O)n(CCc4ccccc4)c3n2)CC1,-21.8%,-8.0%,x
N#Cc1c(-c2ccccc2)cc(-c2ccco2)c(C#N)c1N,-22.1%,-3.1%,7.7%
CCCCNC(=O)Cn1c(SCc2cccc(C)c2)nc2ccncc21,x,x,-14.9%
COc1ccc(Br)cc1CNC(=O)CCCn1c(=O)c2cccn2c2cccnc21,1.3%,-5.7%,x
COc1cccc(C(=O)COc2ccc3c(C)c(Cc4ccccc4)c(=O)oc3c2C)c1,u,-7.6%,x
CCc1ccc(S(=O)(=O)N(C(=O)Oc2ccccc2)c2ccc3oc(C)c(C(=O)OC)c3c2)cc1,u,-2.4%,x
CCc1cc2c(cc3c(=O)n(CCCC(=O)NCc4ccccc4Cl)nc(CC)n32)s1,9.5%,-2.3%,x
N#Cc1cc2c(=O)n3ccccc3nc2n(CCCN2CCOCC2)c1=O,u,28.2µM*,x
OC1CC2CC[C@H](C1)N2CCCN1c2ccccc2Sc2ccc(Cl)cc21 (stereo partly drawn),-2.9%,-3.9%,x
CCn1c(=O)cc(OCC(=O)NCc2ccccc2Cl)c2ccccc21,-5.5%,-15.8%,x
O=C(Nc1ccccc1-c1nnn(CC(=O)N2CCCc3ccccc32)n1)c1ccco1,u,0.2%,x
COc1ccc(C(=O)c2ccc(Cl)cc2)cc1,5.9%,-2.7%,x
Cc1sc2cc3c(c(C(=O)c4ccccc4)[n+]2c1C)-c1cccc2cccc-3c12,-28.6%,-16.0%,x
O=C(CNC(=O)c1ccccc1)N[C@@H](C(=O)Nc1cc(C(F)(F)F)ccc1Cl)c1ccccc1,x,x,-10.3%
COc1cc(SC#N)ccc1N=Cc1c(C)[nH]n(-c2ccc(C)cc2C)c1=O,-17.4%,-2.0%,x
CC(C)CNC(=O)COC(=O)c1ccc([N+](=O)[O-])cc1Cl,-10.1%,0.4%,x
O=C(NCCCc1nc2ccccc2n1CCOc1ccccc1)C1CCCCC1,x,x,0.4%
CC(=O)N[C@@H](CSC(=O)[C@]1([C@@H](O)C(C)C)NC(=O)[C@H](C)[C@@H]1O)C(=O)O,-7.4%,2.6%,x
Cc1ccc(-c2nc3sccn3c2Nc2ccc(C)c(C)c2)cc1,u,-10.6%,x
Cc1cccc(NC(=S)N/N=C/c2c[nH]c3ccccc23)c1,-24.2%,u,x
N#Cc1nc(Nc2cccc([N+](=O)[O-])c2)nc(NC2CCCC2)n1,x,x,2.82µM*
CC(C)(C)c1ccc(OCCn2c(CCNC(=O)C3CCCCC3)nc3ccccc32)cc1,x,x,-20.4%
SMILES,Cruzain inh noDet,Cruzain inh Det,Papain inh
COc1ccc(-c2cc(C#N)nc(N3CCN(C)CC3)n2)cc1,15.8µM*,25.1µM*,-17.8%
CN(C)CCn1c(=O)n(Cc2ccco2)c(=O)c2c3c(sc21)CCCCC3,5.0%,4.7%,x
O=C(Cn1c(=O)oc2cc(S(=O)(=O)N3CCCCC3)ccc21)NCc1ccc(Cl)cc1,u,-6.4%,x
Cc1cnn(C(=S)NCc2ccc(Cl)cc2)c1,-27.8%,-29.2%,x
COc1ccccc1N1CCN(C(=O)CN(c2ccccc2OC)S(=O)(=O)c2ccccc2)CC1,u,2.9%,8.1%
CC(C)COC(=O)c1nnsc1NC(=O)Nc1ccccc1,15.8µM*,3.2%,11.9%
Cc1ccccc1C(=O)Nc1sc2c(c1C(=O)NCc1ccco1)CCC(C(C)(C)C)C2 (stereo not drawn),u,-1.8%,x
O=C(NC1CC(=O)N(c2ccc(F)cc2)C1)C(c1ccccc1)c1ccccc1 (stereo not drawn),-1.1%,-4.3%,x
O=C(c1cc2sccc2n1Cc1ccccc1)N1CCc2ccccc21,u,-3.3%,x
O=C(Nc1nc2ccccc2s1)c1cccn(Cc2ccccc2)c1=O,-15.9%,-1.1%,x
Cn1c(=O)[nH]c(=O)c2c1nc(CN1CCN(c3ccccc3)CC1)n2Cc1c(F)cccc1Cl,1.0%,0.8%,x
CCOc1ccccc1NC(=O)CCNS(=O)(=O)c1ccc2c(c1)CCN2C(=O)C1CC1,-12.9%,-2.5%,x
Cc1[nH]nc(-c2ccc(OCc3cnn(-c4ccccc4)c3)cc2O)c1Oc1ccc(F)cc1,u,8.2%,x
CC(C)(C)OC(=O)N[C@@H](Cc1ccccc1)c1nnc(SCC(=O)O)o1,-13.4%,25.1µM*,-21.1%
OCCN(CCO)c1ccc(C(c2ccccc2Cl)c2ccc(N(CCO)CCO)cc2Cl)c(Cl)c1,u,-8.9%,-5.4%
CCCc1cc(=O)oc2c3c(ccc12)OCN(Cc1ccccc1OC)C3,8.1%,4.3%,x
